Records with an inconclusive call do not appear. Calls of active or inactive are those of the source. Unless noted, calls follow the shape of the dose curve; as a rule, active = well fitted curve in the direction sought with a large enough effect in the repeat runs; inconclusive = weak or mixed curves; inactive = no such curve, though single readings can be large; an effect the other way counts as inactive or inconclusive.
Legend:
[1] = qHTS assay to identify small molecule antagonists of the glucocorticoid receptor (GR) signaling pathway - cell viability counter screen (AID 720693); also: nearly all actives have a fitted effect of over 55% in size
[2] = qHTS assay for identifying genotoxic compounds that show differential cytotoxicity against isogenic chicken DT40 cell lines with known DNA damage response pathways - Rev3 mutant cell line (AID 743014); also: nearly all actives have a fitted effect of over 55% in size; also: potency is read from the fitted curve at half-maximal effect
[3] = qHTS assay for identifying genotoxic compounds that show differential cytotoxicity against isogenic chicken DT40 cell lines with known DNA damage response pathways - Rad54/Ku70 mutant cell line (AID 743015); also: nearly all actives have a fitted effect of over 60% in size; also: potency is read from the fitted curve at half-maximal effect
[4] = qHTS assay to identify small molecule antagonists of the androgen receptor (AR) signaling pathway - cell viability counter screen (AID 743033; also: nearly all actives have a fitted effect of over 45% in size)
[5] = qHTS assay to identify small molecule antagonists of the androgen receptor (AR) signaling pathway using the MDA cell line - cell viability counter screen (AID 743041; also: nearly all actives have a fitted effect of over 45% in size)
Method in brief: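 Viability read by CellTiter-Fluor fluorescence in the same wells as the antagonist screen, added after 15.5 h of a 16 h, 37C exposure. Human breast carcinoma MDA-kb2 AR-luc cells, compounds co-dosed with agonist R1881.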

[6] = qHTS assay to identify small molecule antagonists of the thyroid receptor (TR) signaling pathway - cell viability counter screen (AID 743064); also: nearly all actives have a fitted effect of over 50% in size; also: potency is read from the fitted curve at half-maximal effect
Method in brief: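 GH3.TRE-Luc rat pituitary cells carrying a TRE-luciferase reporter were treated with compound plus 1 nM T3 (final) for 23.5 h at 37 °C. Viability was then read in the same wells by CellTiter-Fluor fluorescence after a further 30 min.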

[7] = target: Androgen receptor (Homo sapiens) (UniProt P10275); assay: qHTS assay to identify small molecule antagonists of the androgen receptor (AR) signaling pathway (AID 743035; active = well fitted inhibition curve with a large enough effect in the signal ratio in the repeat runs, not every such curve was filed as active; the % refers to the signal ratio; also: potency is read from the fitted curve at half-maximal effect)
Chain of Androgen receptor (Homo sapiens) (P10275 whole entry, looked up): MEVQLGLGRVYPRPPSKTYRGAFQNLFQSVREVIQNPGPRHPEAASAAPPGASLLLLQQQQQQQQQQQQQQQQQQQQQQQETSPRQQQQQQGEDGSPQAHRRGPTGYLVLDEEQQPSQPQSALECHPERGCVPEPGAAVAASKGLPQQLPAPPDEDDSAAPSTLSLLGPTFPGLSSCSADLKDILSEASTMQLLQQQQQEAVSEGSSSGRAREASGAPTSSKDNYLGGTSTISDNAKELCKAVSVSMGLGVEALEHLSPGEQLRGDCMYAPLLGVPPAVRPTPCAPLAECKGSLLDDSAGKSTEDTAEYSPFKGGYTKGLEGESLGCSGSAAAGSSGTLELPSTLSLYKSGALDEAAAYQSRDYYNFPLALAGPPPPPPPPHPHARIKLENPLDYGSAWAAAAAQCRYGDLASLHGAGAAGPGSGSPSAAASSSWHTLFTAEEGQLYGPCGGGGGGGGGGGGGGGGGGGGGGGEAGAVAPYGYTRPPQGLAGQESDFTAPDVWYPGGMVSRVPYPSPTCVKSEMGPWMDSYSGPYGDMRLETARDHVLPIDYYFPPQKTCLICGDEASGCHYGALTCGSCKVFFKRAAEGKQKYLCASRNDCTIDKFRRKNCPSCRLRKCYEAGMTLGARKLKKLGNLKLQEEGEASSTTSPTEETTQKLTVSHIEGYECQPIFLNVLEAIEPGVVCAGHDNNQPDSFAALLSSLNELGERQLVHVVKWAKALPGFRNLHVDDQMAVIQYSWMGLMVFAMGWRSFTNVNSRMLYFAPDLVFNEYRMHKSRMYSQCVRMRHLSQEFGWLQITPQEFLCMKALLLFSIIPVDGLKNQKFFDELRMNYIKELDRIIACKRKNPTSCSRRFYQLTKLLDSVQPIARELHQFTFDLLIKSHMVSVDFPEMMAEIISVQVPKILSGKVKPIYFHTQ
Method in brief: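 Steps: seed AR-UAS-bla GripTite HEK293 cells, incubate 4 h at 37C; pin in test compound, then add agonist R1881; incubate 16 h at 37C; add LiveBLAzer B/G FRET substrate, 2 h at room temperature; read fluorescence.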

[8] = target: Androgen receptor (Homo sapiens) (UniProt P10275); assay: qHTS assay to identify small molecule agonists of the androgen receptor (AR) signaling pathway (AID 743036; active = well fitted activation curve with a large enough effect in the signal ratio in the repeat runs, with a control signal flat, not every such curve was filed as active; the % refers to the signal ratio)
Method in brief: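 HEK293 cells stably carrying a UAS-driven beta-lactamase reporter (GeneBLAzer AR-UAS-bla-GripTite) were plated at 2,000 cells/well, rested 4 h at 37C, then exposed to compounds in DMSO for 16 h. LiveBLAzer B/G FRET substrate was added for 2 h at room temperature; fluorescence read.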

[9] = target: Androgen receptor (Homo sapiens) (UniProt P10275); assay: qHTS assay to identify small molecule agonists of the androgen receptor (AR) signaling pathway using the MDA cell line (AID 743040; also: nearly all actives have a fitted effect of over 20% in size; also: potency is read from the fitted curve at half-maximal effect)
Method in brief: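 Luciferase agonist assay: 16 h compound exposure at 37C without CO2 in MDA-kb2 AR-luc cells, whose MMTV promoter responds to both AR and GR. Luminescence measured after 30 min room-temperature incubation with ONE-Glo.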

[10] = qHTS assay for identifying genotoxic compounds that show differential cytotoxicity against isogenic chicken DT40 cell lines with known DNA damage response pathways - wild type cell line (AID 743012); also: nearly all actives have a fitted effect of over 60% in size
Method in brief: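 Cytotoxicity in repair-proficient parental chicken DT40 cells serves as the comparator for Rad54/Ku70- and Rev3-deficient lines. Cells were exposed to compounds for 40 h at 37 C/5% CO2, and ATP-based luminescence (CellTiter-Glo) measured viability.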

Measured: Potency

FB(F)F
inactive: [1] | [2] | [3] | [4] | [5] | [6]

CCCCCCC1CCC(=O)O1 (stereo unspecified)
inactive: [1] | [2] | [3] | [4] | [5] | [6]

Clc1cc(Cl)cc(Cl)c1
inactive: [1] | [2] | [3] | [4] | [5] | [6]

CC12CCC(C(=O)C1=O)C2(C)C (stereo unspecified)
inactive: [1] | [2] | [3] | [4] | [5] | [6]

CC(C)C[C@@H](N)C(=O)O
inactive: [1] | [2] | [3] | [4] | [5] | [6]

CN1[C@@H]2CC[C@H]1CC(OC(=O)C(O)c1ccccc1)C2 (stereo partly specified)
inactive: [1] | [2] | [3] | [4] | [5] | [6]

CCN[C@H]1C[C@H](C)S(=O)(=O)c2sc(S(N)(=O)=O)cc21
inactive: [1] | [2] | [3] | [4] | [5] | [6]

NC(=O)N1c2ccccc2CC(=O)c2ccccc21
inactive: [1] | [4] | [5]
active: [2] 5.96 µM | [3] 5.96 µM | [6] 13.3 µM

COc1ccccc1OCC1CNC(=O)O1 (stereo unspecified)
inactive: [1] | [2] | [3] | [4] | [6]

c1ccc(Cc2ccccc2)cc1
inactive: [1] | [2] | [3] | [5] | [6]

COc1c(N2CCNC(C)C2)c(F)cc2c(=O)c(C(=O)O)cn(C3CC3)c12 (stereo unspecified)
inactive: [1] | [2] | [3] | [4] | [5] | [6]

CCO[Si](OCC)(OCC)c1ccccc1
inactive: [1] | [2] | [3] | [4] | [5] | [6]

CC(=O)c1cnccn1
inactive: [1] | [2] | [3] | [4] | [5] | [6]

CCOC(=O)COc1cc(-n2ncc(C(F)(F)F)c(C)c2=O)c(F)cc1Cl
not listed: [3] | [10]
inactive: all other assays above

CC(C)(C)C(=O)Oc1ccc(S(=O)(=O)Nc2ccccc2C(=O)NCC(=O)O)cc1
inactive: [1] | [3] | [4] | [5] | [6]

CCOC(=O)c1cnc2c(cnn2CC)c1NN=C(C)C
inactive: [1] | [4] | [5] | [6]

Cc1ncc([C@@H](CCCCCCc2ccc3c(n2)NCCC3)CC(=O)O)cn1
inactive: [1] | [3] | [4] | [5] | [6]

C=C[Si](OC(C)=O)(OC(C)=O)OC(C)=O
active: [2] 61.1 µM
not listed: [3] | [10]
inactive: all other assays above

O=[N+]([O-])c1ccc(/C=N\O)o1
inactive: [1] | [4] | [5] | [6]

CCCC[N+](C)(CCCC)CCCC
inactive: [1] | [2] | [4] | [5] | [6]

CCC(=O)OCc1ccccc1
inactive: [2] | [3] | [4] | [5] | [6]

CC(C)=CCC/C(C)=C/C#N
inactive: [1] | [4] | [5] | [6]

COc1cc2c(cc1OC)-c1cc3ccc(OC)c(OC)c3c[n+]1CC2
active: [2] 49 µM
inactive: [1] | [4] | [6]

c1ccc2sc(SN3CCOCC3)nc2c1
inactive: [1] | [2] | [4] | [5] | [6]

NC(=O)N[C@@H](CCC(=O)O)C(=O)O
inactive: [10] | [2] | [3] | [4] | [5] | [6]

C[C@@H]1C[C@H]2[C@@H]3C[C@H](F)C4=CC(=O)C(Cl)=C[C@]4(C)[C@@]3(F)[C@@H](O)C[C@]2(C)[C@@]1(O)C(=O)CO
inactive: [1] | [4] | [5] | [6]
active: [3] 29.8 µM | [7] 3.38 µM | [9] 0.006 µM

CCCCCCCCCCCCCCC(=O)O
inactive: [1] | [4] | [5] | [6]

O=C(c1ccccc1O)c1ccccc1O
inactive: [1] | [4] | [9] | [5]

CCOC(=O)CCC(=O)OCC
active: [2] 68.5 µM
inactive: [1] | [4] | [5]

CC1=NN(c2cccc(S(=O)(=O)O)c2)C(=O)C1
not listed: [1]
inactive: all other assays above

NC(N)=NCCN1CCCCCCC1
inactive: [1] | [4] | [5] | [6]

COc1cc(C(=O)OC(COCCC(C)C)CN2CCOCC2)cc(OC)c1OC (stereo unspecified)
inactive: [1] | [2] | [5] | [6]

CCC(C)(CN(C)C)OC(=O)c1ccccc1 (stereo unspecified)
inactive: [1] | [4] | [5] | [6]

C=CC(=O)OCCCl
inactive: [1] | [4] | [5] | [6]

CC(C)(C)c1ccc(-c2ccc(C(C)(C)C)cc2)cc1
not listed: [2] | [4] | [10]
inactive: all other assays above

Cc1ncc(COP(=O)(O)O)c(C=O)c1O
inactive: [1] | [3] | [4] | [5] | [6]

COc1cc(C)nc(-n2nc(C)cc2OC)n1
inactive: [1] | [4] | [5] | [6]

COc1cc(-c2ccc(=O)[nH]n2)ccc1OC(F)F
inactive: [10] | [3] | [4] | [5] | [6]

O=C(O)c1cn(C2CC2)c2cc(N3CCNCC3)c(F)cc2c1=O
inactive: [1] | [4] | [5] | [6]

CCCCOC(=O)CCC(C)=O
active: [2] 68.6 µM
inactive: [1] | [4] | [5] | [6]

O=C1c2ccccc2C(=O)c2cc(O)ccc21
inactive: [10] | [4] | [5] | [6]

C[N+](C)(CCOc1ccccc1)Cc1cccs1
inactive: [1] | [3] | [4] | [9] | [5] | [6]

CC(C)CC(C)(N)C#N (stereo unspecified)
inactive: [10] | [2] | [3] | [4] | [5] | [6]

CCOC(=O)C1=NOC(c2ccccc2)(c2ccccc2)C1
inactive: [1] | [4] | [5] | [6]
active: [2] 68.6 µM

C=CCCC(=O)O
inactive: [1] | [3] | [4] | [5] | [6]

c1coc(CNc2ncnc3nc[nH]c23)c1
active: [3] 54.5 µM
inactive: [1] | [4] | [5] | [6]

CC(=O)Nc1ccc(OCC(O)CNC(C)C)cc1 (stereo unspecified)
inactive: [1] | [3] | [4] | [5] | [6]

CCCCCCCCN1CCCC1=O
inactive: [1] | [2] | [4] | [5] | [6]

C=C(C)C(=O)OCCOCCOCCOCCOC(=O)C(=C)C
inactive: [1] | [2] | [4] | [5] | [6]

COC(=O)C1=C(C)NC(C)=C(C(=O)OC(C)C)C1c1cccc2nonc12 (stereo unspecified)
not listed: [3] | [4] | [10]
inactive: all other assays above

From PubChem BioAssay (Tox21)
